# Experimental data taken from article PMC7862700, “An all-to-all approach to the identification of sequence-specific readers for epigenetic DNA modifications on cytosine”.
# Legend:
# Assay in all cases: DAPPL (digital affinity profiling via proximity ligation, sequencing); 10 mM Tris-HCl pH 7.5, 50 mM NaCl, 1 mM DTT, 4% glycerol, room temperature, 30 min; GST-TFs on glutathione beads, 16-mer random dsDNA library, 0.1% formaldehyde crosslink after washing; high values mean tight binding
# FEV = target: T1, FEV (Homo sapiens, UniProt Q99581 1-238); conditions: protein: recombinant; tags: N-terminal GST; dsDNA, one strand shown
# T1 sequence: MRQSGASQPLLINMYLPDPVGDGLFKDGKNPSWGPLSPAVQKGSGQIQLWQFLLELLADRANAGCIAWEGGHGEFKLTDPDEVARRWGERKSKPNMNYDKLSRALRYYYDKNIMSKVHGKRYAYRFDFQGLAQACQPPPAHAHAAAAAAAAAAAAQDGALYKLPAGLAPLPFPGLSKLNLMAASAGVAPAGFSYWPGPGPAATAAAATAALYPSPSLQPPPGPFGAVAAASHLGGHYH
# Procedure, shortened: (§1)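 Yeast served to express human transcription factors as GST fusions, which were then captured on glutathione beads and labelled with DNA barcodes. Pooled with a tag-only sample, they were incubated with 200 nmole of a 16-mer random double-stranded DNA library for 30 min at room temperature in Tris/NaCl/DTT/glycerol buffer, washed, crosslinked with 0.1% formaldehyde, ligated by proximity, amplified by PCR and sequenced. Dividing each hexamer's read frequency for a factor by its frequency for the tag-only sample gives the binding signal.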
# ETV5 = ETV5 (Homo sapiens, UniProt P41161 1-510); conditions: protein: recombinant; tags: N-terminal GST; dsDNA, one strand shown
# Procedure, shortened: as §1
# HSF1 = HSF1 (Homo sapiens, UniProt Q00613 1-529); conditions: protein: recombinant; tags: N-terminal GST; chain copies: 3; dsDNA, one strand shown
# Procedure, shortened: as §1
# SPIC = target: T2, SPIC (Homo sapiens, UniProt Q8N5J4 1-248); conditions: protein: recombinant; tags: N-terminal GST; dsDNA, one strand shown
# T2 sequence: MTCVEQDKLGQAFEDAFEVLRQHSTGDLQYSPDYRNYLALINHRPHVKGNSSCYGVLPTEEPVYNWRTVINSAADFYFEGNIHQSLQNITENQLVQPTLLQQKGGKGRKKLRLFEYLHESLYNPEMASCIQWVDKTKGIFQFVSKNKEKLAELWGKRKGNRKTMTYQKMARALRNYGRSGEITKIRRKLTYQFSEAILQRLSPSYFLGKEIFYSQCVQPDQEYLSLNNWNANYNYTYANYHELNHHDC
# Procedure, shortened: as §1
# ELF4 = ELF4 (Homo sapiens, UniProt Q99607 1-663); conditions: protein: recombinant; tags: N-terminal GST; dsDNA, one strand shown
# Procedure, shortened: as §1
# ELK4 = target: T3, ELK4 (Homo sapiens, UniProt P28324-2 1-405); conditions: protein: recombinant; tags: N-terminal GST; dsDNA, one strand shown
# T3 sequence: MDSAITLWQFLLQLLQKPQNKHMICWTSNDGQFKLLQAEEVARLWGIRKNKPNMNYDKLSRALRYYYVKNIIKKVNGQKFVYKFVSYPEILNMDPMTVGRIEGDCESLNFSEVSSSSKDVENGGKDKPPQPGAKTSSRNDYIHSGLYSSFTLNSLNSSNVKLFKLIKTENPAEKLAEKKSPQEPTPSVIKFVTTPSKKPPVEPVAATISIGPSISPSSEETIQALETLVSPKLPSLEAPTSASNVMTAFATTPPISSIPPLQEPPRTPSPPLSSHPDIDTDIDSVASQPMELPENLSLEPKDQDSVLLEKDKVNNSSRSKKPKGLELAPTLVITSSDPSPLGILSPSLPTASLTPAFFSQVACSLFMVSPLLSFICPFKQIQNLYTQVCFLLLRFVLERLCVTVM
# Procedure, shortened: as §1
# ETV2 = target: T4, ETV2 (Homo sapiens, UniProt O00321 1-342); conditions: protein: recombinant; tags: N-terminal GST; dsDNA, one strand shown
# T4 sequence: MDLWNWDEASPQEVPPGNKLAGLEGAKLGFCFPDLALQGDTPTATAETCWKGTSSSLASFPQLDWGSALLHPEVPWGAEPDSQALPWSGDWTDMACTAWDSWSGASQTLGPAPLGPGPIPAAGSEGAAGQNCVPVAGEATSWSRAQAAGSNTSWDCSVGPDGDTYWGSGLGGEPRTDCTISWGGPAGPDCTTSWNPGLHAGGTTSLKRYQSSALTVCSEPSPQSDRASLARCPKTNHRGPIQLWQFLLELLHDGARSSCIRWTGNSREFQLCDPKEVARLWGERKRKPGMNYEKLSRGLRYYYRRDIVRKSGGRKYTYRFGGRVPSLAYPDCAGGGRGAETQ
# Procedure, shortened: as §1
# ELF3 = target: T5, ELF3 (Homo sapiens, UniProt P78545 1-371); conditions: protein: recombinant; tags: N-terminal GST; dsDNA, one strand shown
# T5 sequence: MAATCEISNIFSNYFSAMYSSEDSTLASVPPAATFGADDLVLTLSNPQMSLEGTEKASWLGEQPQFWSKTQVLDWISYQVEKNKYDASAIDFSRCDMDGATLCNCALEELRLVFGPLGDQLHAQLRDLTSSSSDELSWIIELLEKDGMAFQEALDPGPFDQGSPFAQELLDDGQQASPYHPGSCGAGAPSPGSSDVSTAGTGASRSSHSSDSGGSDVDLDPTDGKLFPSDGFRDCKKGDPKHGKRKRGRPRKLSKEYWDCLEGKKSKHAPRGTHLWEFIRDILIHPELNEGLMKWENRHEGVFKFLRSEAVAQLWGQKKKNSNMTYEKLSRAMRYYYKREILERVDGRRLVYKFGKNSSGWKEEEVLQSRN
# Procedure, shortened: as §1
# CRX = CRX (Homo sapiens, UniProt O43186 1-299); conditions: protein: recombinant; tags: N-terminal GST; dsDNA, one strand shown
# Procedure, shortened: as §1
# Chain of CRX (O43186 whole entry): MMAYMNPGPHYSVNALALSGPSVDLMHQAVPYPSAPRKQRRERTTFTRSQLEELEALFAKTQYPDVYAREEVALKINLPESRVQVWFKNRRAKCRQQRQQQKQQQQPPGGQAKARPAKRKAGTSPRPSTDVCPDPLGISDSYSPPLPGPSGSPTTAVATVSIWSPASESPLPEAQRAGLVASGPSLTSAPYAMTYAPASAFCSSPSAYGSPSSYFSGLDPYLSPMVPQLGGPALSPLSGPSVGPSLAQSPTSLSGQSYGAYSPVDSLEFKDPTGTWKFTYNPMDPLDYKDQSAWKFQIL
# Chain of ETV5 (P41161 whole entry): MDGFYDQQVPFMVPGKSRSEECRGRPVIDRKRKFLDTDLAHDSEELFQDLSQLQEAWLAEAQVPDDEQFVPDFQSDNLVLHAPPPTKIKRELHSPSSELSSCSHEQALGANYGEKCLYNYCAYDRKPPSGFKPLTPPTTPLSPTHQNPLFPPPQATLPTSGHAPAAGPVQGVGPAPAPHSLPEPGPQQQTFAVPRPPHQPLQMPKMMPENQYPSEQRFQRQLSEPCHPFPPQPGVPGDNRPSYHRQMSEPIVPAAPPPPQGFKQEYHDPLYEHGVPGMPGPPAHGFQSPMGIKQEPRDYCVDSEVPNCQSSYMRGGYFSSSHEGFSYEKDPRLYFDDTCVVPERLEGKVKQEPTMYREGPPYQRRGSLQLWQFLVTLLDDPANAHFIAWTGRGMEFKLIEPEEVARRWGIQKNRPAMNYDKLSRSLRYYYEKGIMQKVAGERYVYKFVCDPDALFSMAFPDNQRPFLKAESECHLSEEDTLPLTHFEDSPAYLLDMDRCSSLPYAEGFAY
# Chain of ELF4 (Q99607 whole entry): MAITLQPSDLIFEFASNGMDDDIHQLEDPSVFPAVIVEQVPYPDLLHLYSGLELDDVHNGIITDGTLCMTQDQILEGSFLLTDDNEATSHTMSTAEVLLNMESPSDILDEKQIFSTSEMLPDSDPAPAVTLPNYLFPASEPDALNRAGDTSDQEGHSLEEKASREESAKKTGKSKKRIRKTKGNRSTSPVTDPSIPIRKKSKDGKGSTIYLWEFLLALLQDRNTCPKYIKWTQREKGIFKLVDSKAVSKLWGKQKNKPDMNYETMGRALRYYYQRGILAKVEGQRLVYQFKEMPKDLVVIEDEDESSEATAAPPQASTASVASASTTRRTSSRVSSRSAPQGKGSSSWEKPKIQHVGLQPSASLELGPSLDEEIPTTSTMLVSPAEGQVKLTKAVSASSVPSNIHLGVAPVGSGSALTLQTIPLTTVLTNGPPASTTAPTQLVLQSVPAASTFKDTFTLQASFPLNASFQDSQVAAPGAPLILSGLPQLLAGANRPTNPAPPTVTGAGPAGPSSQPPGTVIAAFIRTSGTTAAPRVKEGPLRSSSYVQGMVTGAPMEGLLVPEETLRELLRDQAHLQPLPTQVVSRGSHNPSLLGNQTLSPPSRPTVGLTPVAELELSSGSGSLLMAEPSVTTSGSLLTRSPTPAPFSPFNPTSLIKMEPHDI
# Chain of HSF1 (Q00613 whole entry): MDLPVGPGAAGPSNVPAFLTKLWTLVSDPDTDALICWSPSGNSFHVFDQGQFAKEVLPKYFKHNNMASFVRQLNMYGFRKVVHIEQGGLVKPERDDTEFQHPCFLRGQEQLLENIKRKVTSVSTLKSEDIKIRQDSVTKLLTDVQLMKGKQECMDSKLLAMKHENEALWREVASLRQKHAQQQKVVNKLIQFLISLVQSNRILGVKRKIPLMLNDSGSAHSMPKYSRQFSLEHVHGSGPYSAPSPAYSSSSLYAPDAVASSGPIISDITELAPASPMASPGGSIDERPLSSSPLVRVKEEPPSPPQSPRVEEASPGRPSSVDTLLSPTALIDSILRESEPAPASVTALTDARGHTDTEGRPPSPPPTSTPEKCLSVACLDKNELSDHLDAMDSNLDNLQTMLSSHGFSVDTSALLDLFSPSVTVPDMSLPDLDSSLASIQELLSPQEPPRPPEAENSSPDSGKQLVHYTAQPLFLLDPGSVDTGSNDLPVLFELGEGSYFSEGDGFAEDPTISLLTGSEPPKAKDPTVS
sequence,measurement,setting,value
GTTTCG,binding signal,FEV,"1.27 fold enrichment (6-mer frequency, TF over GST control)"
same,binding signal,ETV5,"1.28 fold enrichment (6-mer frequency, TF over GST control)"
same,binding signal,HSF1,"1.44 fold enrichment (6-mer frequency, TF over GST control)"
same,binding signal,SPIC,"1.24 fold enrichment (6-mer frequency, TF over GST control)"
same,binding signal,ELF4,"1.33 fold enrichment (6-mer frequency, TF over GST control)"
same,binding signal,ELK4,"1.34 fold enrichment (6-mer frequency, TF over GST control)"
same,binding signal,ETV2,"1.24 fold enrichment (6-mer frequency, TF over GST control)"
same,binding signal,ELF3,"1.09 fold enrichment (6-mer frequency, TF over GST control)"
same,binding signal,CRX,"1.09 fold enrichment (6-mer frequency, TF over GST control)"
